Counter-ions that a name gives are not always drawn.
Experiments:
[1] = tested on: Staphylococcus aureus MW2 delta-mecA (mecA-); test: normalized GFP fluorescence (growth of mecA- strain) (fraction of control range); higher = more growth of mecA- strain; settings: compound concentration: 150 uM; cefoxitin: subinhibitory; fluorescent label: GFP
In short: (§1)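 Fluorescence from DsRed (540/590) and GFP (485/520) was recorded after 20 h of static growth at 37 °C and 90% humidity. The wells held a 1:1 mix of pre-induced S. aureus MW2 cells, gene-bearing with DsRed and gene-deleted with GFP, in LB with a daily-set subinhibitory antibiotic dose, dispensed at 5 µL/well onto 150 μM compound (1.5% DMSO) in 1536-well plates, single replicate. Each channel was scaled per plate between single-strain control medians, excluding plates with high untreated ratios and rows with DsRed/GFP >10.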

[2] = tested on: Staphylococcus aureus MW2 (mecA+); test: normalized DsRed fluorescence (growth of mecA+ strain) (fraction of control range); higher = more growth of mecA+ strain; settings: compound concentration: 150 uM; cefoxitin: subinhibitory; fluorescent label: DsRed
In short: as §1

SMILES	normalized GFP fluorescence [1]	normalized DsRed fluorescence [2]
CCN(CC)CCNC(=O)c1c(C)[nH]c(/C=C2\C(=O)Nc3ccc(F)cc32)c1C [Sunitinib Malate (Sutent)]	0.0077	1.42
Cn1c(=O)c2[nH]cnc2n(C)c1=O [Aminophylline (Truphylline)]	0.38	1.18
Cc1noc(NS(=O)(=O)c2ccc(N)cc2)c1C	0.025	0.437
N#C[C@@H]1C[C@@H]2C[C@@H]2N1C(=O)[C@@H](N)C12CC3CC(CC(O)(C3)C1)C2	0.824	0.518
CC(C)n1c(/C=C/C(O)CC(O)CC(=O)O)c(-c2ccc(F)cc2)c2ccccc21 (configuration not stated)	0.0168	0.369
CN(C)CCOC(c1ccc(Cl)cc1)c1ccccn1 (configuration not stated)	0.55	0.618
NC(=O)N/N=C/c1ccc([N+](=O)[O-])o1 [Nitrofurazone (Nitrofural)]	0.0137	0.0574
Nc1ccc(S(=O)(=O)Nc2nccs2)cc1	0.273	1.4
Oc1ccc(C2CNCCc3c2cc(O)c(O)c3Cl)cc1 (configuration not stated)	0.582	0.979
CO[C@H]1C[C@@H]2CC[C@@H](C)[C@@](O)(O2)C(=O)C(=O)N2CCCC[C@H]2C(=O)O[C@H]([C@H](C)C[C@@H]2CC[C@@H](OCCO)[C@H](OC)C2)CC(=O)[C@H](C)/C=C(\C)[C@@H](O)[C@@H](OC)C(=O)[C@H](C)C[C@H](C)/C=C/C=C/C=C/1C [Everolimus (RAD001)]	-0.00462	1.72
O=C(O)C1(C(=O)O)CCC1.[NH2-].[NH2-].[Pt+2]	0.26	0.886
CC(=O)c1ccc(S(=O)(=O)NC(=O)NC2CCCCC2)cc1	0.35	0.729
O=C(O)Cc1ccccc1Nc1c(Cl)cccc1Cl [Diclofenac]	0.0393	0.175
CN1CCCC(n2nc(Cc3ccc(Cl)cc3)c3ccccc3c2=O)CC1 (configuration not stated) [Azelastine hydrochloride (Astelin)]	0.112	1.13
O=C(CCCN1CCC(O)(c2ccc(Br)cc2)CC1)c1ccc(F)cc1	0.243	1.21
C[N+](C)(C)C[C@H](O)CC(=O)[O-] [L-carnitine (Levocarnitine)]	0.171	0.836
C[C@]12CCC(=O)C=C1[C@@H]1C[C@@H]1[C@H]1[C@@H]3[C@@H]4C[C@@H]4[C@@]4(CCC(=O)O4)[C@@]3(C)CC[C@@H]12	0.162	0.65
CC(C)/N=c1\cc2n(-c3ccc(Cl)cc3)c3ccccc3nc-2cc1Nc1ccc(Cl)cc1	0.344	1.15
O=C(NCCN1CCOCC1)c1ccc(Cl)cc1 [Moclobemide]	0.558	0.739
Cc1cc(NS(=O)(=O)c2ccc(N)cc2)no1	0.0197	0.744
CC[C@@H]1C(=O)OC[C@@H]1Cc1cncn1C	0.483	0.892
COc1ccc2[nH]c([S@@+]([O-])Cc3ncc(C)c(OC)c3C)nc2c1	0.281	1.15
CCOc1ccccc1OC(c1ccccc1)C1CNCCO1 (configuration not stated) [Reboxetine mesylate]	0.435	0.581
Cc1cc(=O)[nH]c(=S)[nH]1	0.707	0.716
O=C(OCc1ccccc1)c1ccccc1	0.269	0.596
Cc1[nH]c2ccccc2c1CCNCc1ccc(/C=C/C(=O)NO)cc1 [Panobinostat]	0.228	1.43

SMILES	normalized GFP fluorescence [1]	normalized DsRed fluorescence [2]
Cc1ccc(O)c([C@H](CCN(C(C)C)C(C)C)c2ccccc2)c1 [Tolterodine tartrate (Detrol LA)]	0.08	0.489
C[C@@H]1C[C@H]2[C@@H]3CCC4=CC(=O)C=C[C@]4(C)[C@@]3(Cl)[C@@H](O)C[C@]2(C)[C@@]1(OC(=O)c1ccco1)C(=O)CCl	0.456	1.18
CSCC[C@H](NC(=O)[C@H](Cc1c[nH]c2ccccc12)NC(=O)CCNC(=O)OC(C)(C)C)C(=O)N[C@@H](CC(=O)O)C(=O)N[C@@H](Cc1ccccc1)C(N)=O	0.461	0.68
C=CC(=O)N1CCC[C@@H](n2nc(-c3ccc(Oc4ccccc4)cc3)c3c(N)ncnc32)C1	0.0101	1.1
CN(C)CCCN1c2ccccc2Sc2ccc(Cl)cc21	-0.00289	1.26
CCCC(=O)OCOC(=O)C1=C(C)NC(C)=C(C(=O)OC)C1c1cccc(Cl)c1Cl (configuration not stated) [Cleviprex (Clevidipine)]	0.13	0.595
Nc1ccn(C[C@@H](CO)OCP(=O)(O)O)c(=O)n1 [Cidofovir (Vistide)]	0.408	0.568
CN(C)CCC(c1ccccc1)c1ccccn1 (configuration not stated)	0.504	0.799
CC(=O)OCC(=O)[C@@]12OC3(CCCC3)O[C@@H]1C[C@H]1[C@@H]3CCC4=CC(=O)C=C[C@]4(C)[C@@]3(F)[C@@H](O)C[C@@]12C	0.197	0.883
CNS(=O)(=O)CCc1ccc2[nH]cc(C3CCN(C)CC3)c2c1 [Naratriptan HCl]	0.395	0.662
CCCCOc1ccc(CC(=O)NO)cc1 [Bufexamac]	0.312	0.828
Nc1nc2c(ncn2COC(CO)CO)c(=O)[nH]1	0.466	0.948
NNC(=O)c1ccncc1	0.19	1.03
CC(C)(C)NC(=O)[C@H]1CC[C@H]2[C@@H]3CC[C@H]4NC(=O)C=C[C@]4(C)[C@H]3CC[C@]12C	0.27	0.691
Cc1cc(C(C)(C)C)cc(C)c1CC1=NCCN1	0.345	0.52
NC[C@H](O)c1ccc(O)c(O)c1	0.502	1.06
COc1cc(C(=O)NS(=O)(=O)c2ccccc2C)ccc1Cc1cn(C)c2ccc(NC(=O)OC3CCCC3)cc12 [Zafirlukast (Accolate)]	-0.00168	0.0292
Fc1ccc([C@@H]2CCNC[C@H]2COc2ccc3c(c2)OCO3)cc1	-0.0171	1.15
CN(C)CCC=C1c2ccccc2C=Cc2ccccc21	0.0981	1.21
N[C@@H](Cc1ccc(O)c(O)c1)C(=O)O	0.506	0.611
CNCCc1ccccn1	0.393	0.969
Cc1nccn1CC1CCc2c(c3ccccc3n2C)C1=O (configuration not stated)	0.319	0.626
Cc1ccc(C(=O)Nc2ccc(S(=O)(=O)O)c3cc(S(=O)(=O)O)cc(S(=O)(=O)O)c23)cc1NC(=O)c1cccc(NC(=O)Nc2cccc(C(=O)Nc3cc(C(=O)Nc4ccc(S(=O)(=O)O)c5cc(S(=O)(=O)O)cc(S(=O)(=O)O)c45)ccc3C)c2)c1	0.319	0.63
COc1cc2nccc(Oc3ccc(NC(=O)NC4CC4)c(Cl)c3)c2cc1C(N)=O [E7080 (Lenvatinib)]	0.528	0.638
NS(=O)(=O)Cc1noc2ccccc12 [Zonisamide]	0.595	0.893
Nc1nc2ccc(OC(F)(F)F)cc2s1	0.622	0.37

SMILES	normalized GFP fluorescence [1]	normalized DsRed fluorescence [2]
NS(=O)(=O)c1cc(C2(O)NC(=O)c3ccccc32)ccc1Cl (configuration not stated)	0.344	0.584
CN(C)CCC[C@@]1(c2ccc(F)cc2)OCc2cc(C#N)ccc21	0.12	0.762
CO[C@H]1C(=O)[C@]2(C)[C@@H](OC)C[C@H]3OC[C@@]3(OC(C)=O)[C@H]2[C@H](OC(=O)c2ccccc2)[C@]2(O)C[C@H](OC(=O)[C@H](O)[C@@H](NC(=O)OC(C)(C)C)c3ccccc3)C(C)=C1C2(C)C [Cabazitaxel (Jevtana)]	0.256	1.24
CN(C)CCCOc1nn(Cc2ccccc2)c2ccccc12	0.19	1.11
C[N+]1(C)[C@@H]2C[C@@H](OC(=O)C(O)(c3cccs3)c3cccs3)C[C@H]1[C@@H]1O[C@@H]12 [Tiotropium Bromide hydrate]	0.394	0.674
CC(C)Cc1ccc(C(C)C(=O)O)cc1 (configuration not stated)	0.142	0.294
C[C@](N)(Cc1ccc(O)c(O)c1)C(=O)O	0.258	0.703
COc1ccc2cc([C@H](C)C(=O)O)ccc2c1 [Naproxen (Aleve)]	0.0134	0.825
COc1cc2nccc(Oc3ccc(NC(=O)Nc4cc(C)on4)c(Cl)c3)c2cc1OC [Tivozanib (AV-951)]	0.445	1.09
CCCCCC(=O)O[C@]1(C(C)=O)CC[C@H]2[C@@H]3CCC4=CC(=O)CC[C@]4(C)[C@H]3CC[C@@]21C	0.34	0.39
CN(C)c1cc(NC(=O)CNC(C)(C)C)c(O)c2c1C[C@H]1C[C@H]3[C@H](N(C)C)C(O)=C(C(N)=O)C(=O)[C@@]3(O)C(O)=C1C2=O [Tigecycline]	0.473	0.779
CC(=O)S[C@@H]1CC2=CC(=O)CC[C@]2(C)[C@H]2CC[C@@]3(C)[C@@H](CC[C@@]34CCC(=O)O4)[C@H]12	0.734	0.584
NC[C@@H]1O[C@H](O[C@H]2[C@@H](O)[C@H](O[C@@H]3[C@@H](O)[C@H](N)C[C@H](N)[C@H]3O[C@H]3O[C@H](CO)[C@@H](O)[C@H](O)[C@H]3N)O[C@@H]2CO)[C@H](N)[C@@H](O)[C@@H]1O	0.422	0.794
CCC(=O)O[C@H](CC(=O)O)C[N+](C)(C)C	0.307	1.23
CNC(=C[N+](=O)[O-])NCCSCc1csc(CN(C)C)n1	0.575	0.785
CCc1cccc2c3c([nH]c12)C(CC)(CC(=O)O)OCC3 (configuration not stated)	0.0954	0.562
CN1CCN(CC/C=C2/c3ccccc3Sc3ccc(S(=O)(=O)N(C)C)cc32)CC1	0.0289	1.9
CC(C)c1ccc2oc3nc(N)c(C(=O)O)cc3c(=O)c2c1	0.212	0.319
COc1ccccc1OCC(O)CO (configuration not stated)	0.274	0.991
Oc1ccc(O)cc1	0.379	0.882
CCN(CC)CC#CCOC(=O)C(O)(c1ccccc1)C1CCCCC1 (configuration not stated)	0.0426	0.796
CCC1NC(=O)c2cc(S(N)(=O)=O)c(Cl)cc2N1 (configuration not stated)	0.601	0.513
CCCc1cc(C(N)=S)ccn1 [Protionamide (Prothionamide)]	0.749	0.698
COCCCN1CCC(NC(=O)c2cc(Cl)c(N)c3c2OCC3)CC1 [Prucalopride]	0.256	0.927

From the supplement of paper PMC7695840
